The text below walks through data of PubChem BioAssay AID977606 (Broad Institute, 2014).

Each structure is given as a SMILES string. In all, about 1,500 compounds went through this assay and about 430 (29%) were called active. A selection follows. Results with a measured potency or affinity are listed apart. Values without a mark were called inactive. The rule behind the calls is not given here.

This assay can be described thus: glucose-independent GLuc insulin release activation – cell-based, INS-1E, Gaussia luciferase, luminescence, cherry-pick, counter-screen for glucose-dependent insulin secretion activators, dose response (AID 977606).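 Note: 0% = median of neutral control wells.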 Particulars: INS-1E Gaussia luciferase insulin secretion, no glucose, 100% = twice neutral-control luminescence; series mostly up to 35 µM; activation: at the top concentration. In general terms: A counterscreen serves to expose hits that act by an unwanted route or on another target.
For `Cc1cc(C)n2ncc(-c3cccc(Br)c3)c2n1`, the “activation” value is -14.8%.
For the compound `CCN(CC)C(=O)Cn1c(=O)oc2ccccc21`, the “activation” value was -22.1%.
Take `COC(=O)N1CCCCC1c1cc(C(=O)NCc2ccc(Cl)c(Cl)c2)no1` (stereo not drawn): the “activation” value was -5.55%.
Next, `c1ccc2c(N3CCCCC3)nc(N3CCCC3)nc2c1`: -5.3%.
The value for `CCOC(=O)c1nc(-c2ccccc2)oc1N(C)C` was -3.63%; that for `CCOC(=O)c1sc2nc(C)[nH]c(=O)c2c1C` was -1.02%; that for `COc1ccc(Cc2nnc(-c3ccccc3)o2)cc1` was -14.9%.
Next, `CCCc1nc2n[nH]c(N)c2c2c1COC(C)(C)C2`: 7.71%; `O=C(COc1nncc2ccccc12)NCC(F)(F)F`: -2.23%; `O=C(c1cccc(F)c1)N1CCCc2ccccc21`: 0.696%.
`CCOc1ccc(CCNC(=O)COc2cccc(-n3cnnn3)c2)cc1OCC`: the “activation” value is -5.23%.
Next, `COc1ccc(-c2ccc(=O)n(CC(=O)NC3CCc4ccccc43)n2)cc1OC` (stereo not drawn): -12.5%.
The value for `COCc1ccc(C(=O)NC2CCSc3ccccc32)cc1` (stereo not drawn) was 2.17%.
The value for `CCOc1ncccc1C(=O)Nc1ncc(C)s1` was 1.46%.
`CCOc1ccc(C(=O)NCC(=O)OCCN2C(=O)c3ccccc3C2=O)cc1OCC`: the “activation” value was -13.5%.
Next, `Cc1cc(NCc2ccccn2)nc2ccccc12`: 1.81%; `O=C(O)CCCC(=O)N1CCN(c2nc(-c3ccccc3)c3ccccc3n2)CC1`: 3.53%; `C/C=C1\COC(C(=O)NCc2ccccc2)(C(F)(F)F)C=C1C=C1CCCCC1` (stereo not drawn): 15.7%.
With `CC1=NS(=O)(=O)NC(C)(C)C1`, the “activation” value is 2.88%.
Next, `COc1ccc(C2=Nn3c(nnc3-c3ccccc3OC)SC2)cc1OC1CCOC1` (stereo not drawn): -8.39%.
In the case of `Cc1ccc2nc(N/N=C/c3ccccc3C#N)nc(-c3ccccc3)c2c1`, the “activation” value is 16.9%.
Turning to `Cc1ccc2nc(Cl)nc(-c3ccccc3)c2c1`, the “activation” value is 11.6%.
On to `CCOc1ccc(CCNC(=O)CCNC(=O)c2ccco2)cc1OCC`, for which the “activation” value is 4.42%.
Next, `COc1ccc(CCNC(=O)CCc2ccccc2O)cc1OC`: -18.4%; `COc1ccc(CCNC(=O)CCc2ccccc2)cc1OC`: -95.1%.
The value for `N=c1n(CCN2CCCCC2)c2ccccc2n1CC(O)COc1ccccc1` (stereo not drawn) was -7.71%.
The value for `Clc1cc(NC2CCCCC2)ncn1` was 2.37%; that for `COc1cccc(-c2cc(C(F)(F)F)nc(-n3cncn3)n2)c1` was -12%; that for `CN(C)S(=O)(=O)c1cccc(-c2csc(N/N=C/c3ccco3)n2)c1` was 0.741%.
On to `COc1ccc(CNC(=O)CCn2c(=O)oc3ccccc32)c(OC)c1`, for which the “activation” value is -4.5%.
Next, `Cc1cc(=O)n(Cc2ccccc2)c2ccccc12`: -7.73%; `CC1(c2ccc(OC(F)F)cc2)NC(=O)N(CC(=O)Nc2cccc(S(N)(=O)=O)c2)C1=O` (stereo not drawn): -10.9%.
`CCCn1nc(C(=O)NC2CCCC2)c2ccccc2c1=O`: the “activation” value is 1.18%.
The value for `O=c1[nH]nc(-c2ccccc2)c2ccccc12` was -13.1%; that for `COc1ccc(CCN(C)C(=O)COc2cccc(-n3cnnn3)c2)cc1OC` was -9.14%.
As to `CNc1nc(OCC#N)nc(N2CCCCC2)n1`, the “activation” value is -15.6%.
Next, `Cc1ccc(-n2nnnc2SCc2ccc(C(=O)O)cc2)cc1C`: -8.95%; `C=CCNC(=S)Nc1ccc2cn[nH]c2c1`: -19.4%; `O=S(=O)(N1CCOCC1)n1c(Cc2ccccc2)nc2ccccc21`: -11.3%.
The value for `O=C(Nc1ccc(F)cc1)N1CCCCN2[C@@H](CO)[C@@H](c3ccc(C#Cc4ccccc4)cc3)[C@@H]2C1` was 6.08%; that for `CCN(CC(=O)Nc1ccccc1OC)C(=O)C1CCCC1` was -7.13%; that for `COc1ccc(C2=Nn3c(nnc3-c3ccccc3OC)SC2)cc1OCC1CC1` was -21.9%.
The value for `COc1ccc(C2=NN(C(=O)CCCC(=O)O)C(c3cccs3)C2)cc1OC` (stereo not drawn) was -4.08%.
As for `O=c1[nH]nc(-c2cccs2)c2ccccc12`, the “activation” value was -1.69%.
As for `CCCc1cc(=O)n2[nH]c(C)c(-c3ccc(Cl)cc3)c2n1`, the “activation” value is -8.12%.
Consider `CCN1CCN(c2ccc(S(=O)(=O)N3CCCCC3)cc2NC(=O)c2cc3ccccc3o2)CC1`, for which the “activation” value was -13.4%.
The value for `COc1ccc(NC(=O)c2csc(C)c2)cc1OC` was -17%; that for `CCNC(=O)C1(C)CCCN1C(=O)c1cc(OC)c(OC)c(OC)c1` (stereo not drawn) was 11.6%; that for `COc1ccc(Nc2c3c(nc4ccccc24)CCC3)cc1` was 13.9%.
Next, `O=C(O)COc1ccccc1-c1ccccc1`: -3.67%.
Next, `COc1ccc(/C=N/NC(=O)CN(C2=NS(=O)(=O)c3ccccc32)c2ccccc2)cc1OC`: -21.8%.
Regarding `CCN(c1ccccc1)c1nc(Cl)nc2c1cnn2C`, the “activation” value was 9.73%.
Next, `COCCNC(=O)c1cc2c(c(-c3cccc(C#Cc4ccc(OC)c(OC)c4)c3)n1)[C@H](CCO)N(S(=O)C(C)(C)C)C2` (stereo partly drawn): 4.47%; `COc1ccc(C(=O)C2CCCN(C(=O)c3n[nH]c4c3CCCC4)C2)cc1OC` (stereo not drawn): 3.75%.
As for `Cn1c(=O)[nH]c(=O)c2c1nc(N1CCCCC1)n2C/C=N/Nc1ccc(C(=O)O)cc1`, the “activation” value was 17.4%.
Next, `Cc1cc(-c2ccc(S(=O)(=O)N3CCN(C)CC3)s2)on1`: 38.2%; `Cc1cccc(C)c1NC(=O)NC1CCc2ccccc21` (stereo not drawn): -13.9%.
Next, `COC(=O)c1ccc(C)c(-n2c(=O)n(Cc3ccccc3)c(=O)c3[nH]cnc32)c1`: 1.73%.
Next, `COC(=O)c1scc(C)c1NC(=O)CC1NCCNC1=O` (stereo not drawn): -6.37%; `O=C(c1ccccc1)c1ccc2ccccc2n1`: 4.53%; `COc1ccc(CCNC(=O)NS(=O)(=O)c2ccc(C)cc2)cc1OC`: -1.79%.
Take `COc1cc2c(cc1OC)C(CSc1ccccc1C(=O)O)=NC(C)(C)C2`: the “activation” value was -14.8%.
The value for `Cc1cccc2[nH]c3c(N4CC=C(c5ccc(F)cc5)CC4)ncnc3c12` was 1.04%; that for `COc1cc(C)c(C)cc1S(=O)(=O)N1CCCCC1c1cccnc1` (stereo not drawn) was 5.28%; that for `C[C@@H]1CC2=C(C(=O)OC(C)(C)O2)[C@H](c2ccc(F)cc2)O1` was 2.99%.
The value for `CCCCn1c(=O)n(C)c(=O)c2c3c(sc21)COC(C)(C)C3` was 19.6%.
Next, `CCOC(=O)c1csc(-c2ccc(OC)c(OC)c2)n1`: 12.5%; `COc1ccc(-c2cc(C(=O)N3CCCCCC3)no2)cc1OC`: -8.04%; `C[C@@H]1CN([C@H](C)CO)C(=O)CCCn2cc(nn2)CO[C@H]1CN(C)S(=O)(=O)c1cccs1`: 1.6%.
As to `CCOc1cc(C(=O)N(C)CC(=O)Nc2cccc3ccccc23)ccc1OC`, the “activation” value is -4.18%.
The value for `CCOc1ccc(-c2noc(CCC(=O)NC)n2)cc1OCC` was -9.04%; that for `COc1cc2c(cc1OC)-c1cc(Nc3ccccc3C)nc(=O)n1CC2` was 18.6%.
As to `CCOc1ccc(CCNC(=O)COC(=O)c2ccc(C)s2)cc1OCC`, the “activation” value is 11.7%.
